Source: PubChem (National Center for Advancing Translational Sciences (NCATS))
A selection: hits, their analogues and other compounds. The true share with any hit is near 2.9%.
HEK293 cAMP cs: counter-screen for TSHR agonists: cAMP increase in parental HEK293 | hit rate 2.5% among 73,000 | parental HEK293 CNG cAMP sensor, membrane potential fluorescence | AID 938 | Potency, µM (series often up to 57.1 µM), inactives show at the highest dose activation, usual class: activators; active means well fitted activation curve with a large enough effect; inconclusive means small, poorly fitted or top-dose-only effect; inactive means no such curve, though single readings can be large or run the other way; further: % of control where 0% means no effect; nearly all actives have a fitted effect of over 55% in size
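Counterscreen for endogenous-receptor signalling: CNG-channel HEK 293 cells report cAMP rise by membrane depolarization. After 60 min dye equilibration with 100 uM RO 20-1724, compounds incubated 30 min before bottom-read fluorescence at 590 nm.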
TSHR ag: activates the human thyroid stimulating hormone receptor | hit rate 0.48% among 73,000 | Potency, µM (series often up to 57.1 µM), without a hit: at the top dose activation, hits mostly activators | HEK293-CNG-TSHR cells (CNG channel as cAMP sensor), membrane potential dye, cAMP | AID 926; active means well fitted activation curve with a large enough effect in the main read-out, with a control signal flat, not every such curve was filed as active; inconclusive means small, poorly fitted or top-dose-only effect, or a change in a side signal; inactive means no such curve, though single readings can be large or run the other way; % of control where 0% means no effect;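 further: the control signal comes from parental cells without the receptor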
Target sequence (P16473 whole entry, looked up): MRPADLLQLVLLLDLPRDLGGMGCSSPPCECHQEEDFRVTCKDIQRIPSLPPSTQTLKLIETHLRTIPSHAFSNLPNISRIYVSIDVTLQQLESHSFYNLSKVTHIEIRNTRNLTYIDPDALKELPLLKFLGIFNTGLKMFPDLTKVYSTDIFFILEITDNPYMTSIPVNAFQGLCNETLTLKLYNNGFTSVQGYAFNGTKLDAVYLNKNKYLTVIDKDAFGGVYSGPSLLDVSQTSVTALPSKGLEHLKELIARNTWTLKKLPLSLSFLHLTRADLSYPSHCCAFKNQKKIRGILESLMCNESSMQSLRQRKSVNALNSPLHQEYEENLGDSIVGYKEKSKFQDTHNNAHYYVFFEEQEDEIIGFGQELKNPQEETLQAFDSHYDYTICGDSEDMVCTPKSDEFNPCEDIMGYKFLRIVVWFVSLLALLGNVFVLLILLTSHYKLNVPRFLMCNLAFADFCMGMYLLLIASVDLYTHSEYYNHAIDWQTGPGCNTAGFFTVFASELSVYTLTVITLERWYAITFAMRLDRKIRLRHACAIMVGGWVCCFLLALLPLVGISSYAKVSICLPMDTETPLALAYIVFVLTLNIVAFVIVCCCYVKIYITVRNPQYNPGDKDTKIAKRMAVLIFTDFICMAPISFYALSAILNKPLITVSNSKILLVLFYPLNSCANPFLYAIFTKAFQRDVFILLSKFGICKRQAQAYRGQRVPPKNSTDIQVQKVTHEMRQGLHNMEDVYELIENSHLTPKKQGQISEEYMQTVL
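HEK 293 cells stably expressing TSHR and a cAMP-gated CNG channel; parental CNG-only cells as counterscreen. Cells preloaded 60 min with membrane potential dye plus 100 uM RO 20-1724, then compound 30 min; fluorescence read at 590 nm.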
* marks the source's active call; other numbers are inactive results; ? = inconclusive; . = no result shown; [ ] = dose if it differs, or a comment. Potency means the concentration at half of the fitted maximal effect.

SMILES	HEK293 cAMP cs	TSHR ag
Nc1nc(SCCc2ccccc2)c2[nH]cnc2n1	-7%[11.4 µM]	0%[11.4 µM]
CCOC(=O)c1cnc2c(C(=O)OC)cccc2c1NCc1ccco1	-1%	11%
CCC/C=C(\CCC)C(NC(=O)c1ccco1)c1ccc(C(=O)OC)cc1 (stereo unspecified)	25µM*	?
CCCC[C@@H]1C[C@H]1C(NC(=O)c1ccco1)c1ccc(-c2ccccc2)cc1 (stereo partly specified)	17%	-5%
CCCC[C@]1(C2CCCC2)Cc2cc(OCC(=O)O)c(Cl)c(Cl)c2C1=O	-7%	-11%
CCn1c(SCc2nc(-c3ccccc3)no2)nc2ccccc21	26%	32µM*
FC(F)(F)c1ccccc1-c1ccc2ncnc(NCc3cccs3)c2c1	10µM*	?
Cc1cc(NC(=O)c2cc(-c3cccs3)nc3ccccc23)no1	16µM*	?
COC(=O)c1ccccc1NC(=O)c1cc2sccc2n1C	12%	13%
COc1cccc(-c2nc(N3CCN(C)CC3)c3ccccc3n2)c1	9%	.
COC(=O)c1sccc1NC(=O)c1ccc(Br)o1	4µM*	?
CCc1cc(=O)oc2cc3oc(C)c(C)c3cc12	25µM*	?
Cc1ccc(C(=O)NCC(=O)OCC(=O)c2c(N)n(C)c(=O)n(C)c2=O)s1	8%	1%
CCN1CCCC1Cn1c(-c2ccccc2)nc2c(NC3CCCCC3)nc(C)nc21 (stereo unspecified)	20µM*	?
COCCNC(=O)C(c1ccc(C)o1)N(Cc1ccc(OC)cc1)C(=O)Cn1nnc2ccccc21 (stereo unspecified)	3%	3%
CC1=CC(C#N)(C#N)C(C#N)(C#N)C(c2ccccc2)N1 (stereo unspecified)	8%	0%
O=C(O)CNC(=O)[C@H]1NC(C(F)(F)F)(C(F)(F)F)OC1(C(F)(F)F)C(F)(F)F	0%[11.4 µM]	-1%[11.4 µM]
Cc1cc(C)c2nc(-c3ccccn3)cc(C(=O)Nc3cc(C)on3)c2c1	16µM*	?
O=C(CSc1nnc(-c2ccc(Cl)s2)o1)N1CCCc2ccccc21	4µM*	?
CCCCc1c2ccccc2nc2[nH]c3ccccc3c12	13µM*	?
COc1ccccc1NC(=O)CN1CCN(c2ccccc2F)CC1	25%	12%
CC[C@H](C)C(=O)O[C@@H]1CCC=C2C=C[C@H](C)[C@@H](CC[C@H]3C[C@@H](O)CC(=O)O3)[C@H]21	11%	37%
O=C(Cc1cccs1)NCc1cccs1	6%	-2%
CN(Cc1ccco1)c1ncnc2ccc(-c3ccc4c(c3)OCO4)cc12	16µM*	?
COc1cccc(-c2cc(C(=O)N3CCCCCC3)no2)c1	17%	.
SMILES	HEK293 cAMP cs	TSHR ag
CN(C)c1ccc(-c2nn3c(-c4ccncc4)nnc3s2)cc1	1%	5%
O=C1[C@@H]2[C@H]3C(=CC[C@@H]2C(=O)N1Cc1ccccc1)C1(OCCCO1)[C@H]1O[C@@H]1[C@H]3O	-1%[11.4 µM]	.
O=C(O)CCC(=O)c1ccc2c(c1)OCCO2	20µM*	?
Cc1ccc(-c2noc(CN(C(=O)c3cccc(Br)c3)C(C)C)n2)cc1	4%	.
COC(=O)[C@@]1(Cc2ccc(OC)cc2)[C@H]2c3cc(C(=O)N4CCCC4)n(Cc4cc(C)n(C)n4)c3C[C@H]2CN1C(=O)c1ccccc1	13µM*	?
Cc1ccc(C(=O)c2coc3ccc(O)c(CN4CCN(C)CC4)c23)cc1	13µM*	?
Cc1ccc(CN2C(=O)C(C)(C)Oc3ccc(C(=O)N4CCCCC4)cc32)cc1	25µM*	?
CCN(Cc1ccccc1)C(c1ccccn1)c1nnnn1C(C)(C)CC (stereo unspecified)	5µM*	?
COC(=O)[C@@H]1C[C@H]1[C@@H](N)c1ccccc1	20%	.
CC(C)N(CC(=O)O)CC(=O)O	4%[11.4 µM]	-2%[11.4 µM]
CCCCCc1c(O)c2ccccc2[nH]c1=O	11%	4%
Cc1cc(Cl)c(S(=O)(=O)NC(C(=O)O)c2ccccc2)cc1OCC(N)=O (stereo unspecified)	1%	1%
O=C(O)c1cccc(C[C@H](Br)C(=O)O)c1	10%[11.4 µM]	-2%[11.4 µM]
COc1ccc(OC)c(C2=Nn3c(nnc3-c3cccc(OC(C)C)c3)SC2)c1	25µM*	?
O=c1c(-c2cccs2)nc2cnc(N3CCNCC3)nc2n1CCc1ccccc1	-36%	?
O[C@@H](C1=C/C(=C\c2ccncc2)c2ccccc21)c1ccncc1	18%[11.4 µM]	8%[11.4 µM]
C1CCC(c2nn3c(-c4n[nH]c5c4CCC5)nnc3s2)CC1	32µM*	?
COCCNC(=O)C(c1ccc(C)cc1)N(C(=O)CCC(=O)Nc1ccccn1)C1CCCC1 (stereo unspecified)	12%	2%
C=C(CO)[C@H]1Cc2c(ccc3c(=O)c4c(oc23)COc2cc(OC)c(OC)cc2-4)O1	-4%	-9%
CCOc1ccc(-c2nnc(NC(=O)c3ccc(OCC(C)C)c(OC)c3)o2)cc1	25µM*	?
O=C(COC(=O)C1CCCCC1C(=O)N1CCc2ccccc21)NCc1ccco1 (stereo unspecified)	20µM*	?
Cc1cc(C(=O)CSc2nncs2)c(C)n1-c1c(C)n(C)n(-c2ccccc2)c1=O	5%	6%
COC(=O)CNC(=O)C1(C)C=CCN1C(=O)c1ccccc1 (stereo unspecified)	7%	11%
COc1ccc(S(=O)(=O)N2CCN(CCO)CC2)cc1-c1nnc2c3ccccc3c(C)nn12	8%	2%
O=C(O)c1nc(-c2ccccc2)[nH]c1C(=O)O	5%[11.4 µM]	-2%[11.4 µM]
SMILES	HEK293 cAMP cs	TSHR ag
Cc1c(C)c(C)c(CC2(C)CSC2)c(CC2(C)CSC2)c1C	-2%[11.4 µM]	1%[11.4 µM]
CN1CCc2cc(Cl)c(O)cc2[C@H](c2ccccc2)C1	20%	.
CCOC(=O)C1=C(C)NC(=O)N[C@@H]1c1coc2cc(C)cc(C)c2c1=O	0%[11.4 µM]	2%[11.4 µM]
CCC(=O)Nc1cccc(-c2nc3ccccc3o2)c1	4%	-10%
CCC(C)(C)NC(=O)C(c1ccccc1F)N(Cc1ccco1)C(=O)c1csnn1 (stereo unspecified)	19%	20%
CCCCOCCCNC(=O)c1ccc2c(c1)OCO2	27%[11.4 µM]	15%[11.4 µM]
O=C(Nc1nc2ccccc2n1CCOc1ccccc1)c1ccco1	25µM*	?
CCOC(=O)C(CC)Sc1nnc2n1C(C)(C)Cc1ccccc1-2 (stereo unspecified)	20µM*	?
COCCN(C(=O)Cn1nnc2ccccc21)C(C(=O)NC1CCCC1)c1cccc(OC)c1OC (stereo unspecified)	20µM*	?
Cc1cc(=O)oc2c(OS(C)(=O)=O)c(OS(C)(=O)=O)ccc12	28%[11.4 µM]	.
C(/C=C\c1ccccc1)=Nc1ccc2c(c1)Cc1ccccc1-2	-2%[11.4 µM]	-8%[11.4 µM]
CCC(=O)Nc1nc2ccccc2n1Cc1ccc(C)cc1	5%	13%
O=C1c2ccccc2C(=O)N1Cc1nn2c(-c3ccc(Cl)cc3)nnc2s1	18%	16%
O=C(Nc1nc(-c2ccccn2)cs1)c1ccc(Cl)s1	16%	17%
CCOC(=O)N1CCC(NC(=O)c2cc(C(=O)NCc3ccc(F)cc3)ccc2CO)CC1	23%	7%
COc1ccc2oc(-c3ccccc3)c(OC)c(=O)c2c1	40µM*	?
